# PubChem BioAssay (EPA / NIEHS)
# Active and inactive are the calls of the source. Rule for the calls: active = hit-call score of the fitted dose curve at least 0.9, where 1 is the maximum; inactive = score below 0.9.
# Read-out: ABC Transporter (ABCC3), ABCC3 (gene 8714)
# Assay: LTEA_HepaRG_ABCC3: Life Technologies and Expression Analysis (LTEA) Assay for ABC Transporter (ABCC3) using HepaRG (AID 2283462)
# Conditions: mRNA level, 48 h; actives raise or lower the signal
# Protocol: LTEA_HepaRG is a cell based, multiplexed-readout assay that uses HepaRG, a human liver cell line, with measurements taken at 48 hours after chemical dosing on a 96-well plate.LTEA_HepaRG_ABCC3 is one of 102 assay component(s) measured in the LTEA HepaRG cell culture assay. It is a marker of NR mediated transport.Data from the assay component LTEA_HepaRG_ABCC3 was analyzed into 1 endpoint. This assay endpoint, LTEA_HepaRG_ABCC3, was analyzed with bidirectional fitting relative to DMSO as the negative control and baseline of activity. Using a type of inducible reporter, measures of mRNA induction for gain or loss-of-signal activity can be used to understand regulation of transcription factor activity. To generalize the intended target to other relatable targets, this assay endpoint is annotated to the transporter intended target family, where the subfamily is ABC transporter.
# A total of 1060 chemcials from the ToxCast library were tested in eight-point concentration-response experiments. Cell culture and cytotoxicity assays were conducted at Thermo Fisher Scientific's Custom Services facility (Madison, WI). A single lot of human HepaRG cells (Thermo Fisher Scientific, Frederick, MD) was used for the cell culture experiments. 96-well format collagen type I coated plates of human HepaRG cells were prepared using established methods. Briefly, cryopreserved HepaRG cells were thawed, plated at a density of approximately 100,000 cells/well in HepaRG Thaw, Plate, and General Purpose media (HPRG770, Thermo Fisher Scientific), and incubated for 48 hours. 0.5% DMSO was selected as vehicle control to balance the requisite need of DMSO in HepaRG cultures to maintain differentiation (for example, baseline metabolism, proportions of hepatocytes vs. cholangiocytes), while enabling further hepatic receptor pathway activation (for example, PXR and CAR) in response to chemical exposure. 48 hours after plating, the culture medium was replaced with HepaRG Serum-Free Incudtion Media. Cells were exposed to each test chemical in duplicate and maintained in CO2 incubators for another 48 hours. Chemical plates were thawed to room temperature and 200x concentrations of treatment groups were prepared. 8-point conentration-reponse curves were made with the highest exposure at 100 uM, followed by half-log dilutions, all in 0.5% DMSO. Each test plate contained variouse controls, induction positive controls (1mM phenobarbital), cytotoxicity positive controls ([…] aflatoxin B1), vehicle controls (0.5% DMSO), and total lysis controls (0.5% DMSO). Cell morphology images were taken using an Essen IncuCyte FLR automated microscope, with six 96-well plates imaged in about 24 minutes. Images were captured and exported and JPEG files. Spent culture media was transfered to black-well plates for the LDH assay, and remaining media was sorted at -80 C for later use. Cells were treated with RLT buffer and frozen until shipped for gene expression analysis. Total RNA was isolated from the cell suspension in 75 uL of Buffer RLT (Qiagen, Germantown, MD 20874) by Quintiles/Expression Analysis (Durham, NC) using a custom isolation procedure. Total RNA from each plate well was transferred to a preamplification plate. Fluidigm's 96.96 Dynamic ArrayTM (Fluidigm, Amsterdam, the Netherlands) technology was used for gene expression analyses by quantitative reverse transcription polymerase chain reaction (qRT-PCR, performed by Quintiles/Expression Analysis, Durham, NC)89. Standard TaqManTM Assays (Applied Biosystems/ThermoFisher Scientific, Foster City, CA) were used to assess the expression of 93 genes selected based on their selectivity and sensitivity to important hepatic receptors known to be modulated by environmental chemicals; importance in human hepatocyte functionality; and hepatotoxicity. […]
Structure (SMILES),outcome,AC50
O=S1OCC2C(CO1)C1(Cl)C(Cl)=C(Cl)C2(Cl)C1(Cl)Cl (stereo not given),inactive,
CNC(=O)Oc1ccccc1OC(C)C,inactive,
CCC(C)(C)C(=O)OC1=C(c2ccc(Cl)cc2Cl)C(=O)OC12CCCCC2,inactive,
O=C(NC(=O)c1c(F)cccc1F)Nc1ccc(OC(F)(F)C(F)OC(F)(F)F)c(Cl)c1 (stereo not given),inactive,
CC(C)OC(=O)Nc1cccc(Cl)c1,inactive,
CCN(CC)C(=O)SCc1ccc(Cl)cc1,inactive,
O=S(=O)(O)C(F)(F)C(F)(F)C(F)(F)C(F)(F)C(F)(F)C(F)(F)C(F)(F)C(F)(F)F,inactive,
ClC1C(Cl)C(Cl)C(Cl)C(Cl)C1Cl (stereo not given),inactive,
CCOC1Oc2ccc(OS(C)(=O)=O)cc2C1(C)C (stereo not given),,66.7 µM (active)
CC(C)N(C(=O)COc1nnc(C(F)(F)F)s1)c1ccc(F)cc1,inactive,
CC1(c2ccc(Oc3ccccc3)cc2)OC(=O)N(Nc2ccccc2)C1=O (stereo not given),inactive,
Cc1[nH]c(=O)n(C(C)(C)C)c(=O)c1Cl,inactive,
CCC(C)(NC(=O)c1cc(Cl)c(C)c(Cl)c1)C(=O)CCl (stereo not given),,65.3 µM (active)
CCc1ccc(C(=O)NN(C(=O)c2cc(C)cc(C)c2)C(C)(C)C)cc1,inactive,
O=C(Nc1ccccc1)Nc1cnns1,,78.6 µM (active)
CNC(=O)CSP(=S)(OC)OC,inactive,
COP(=S)(OC)Oc1ccc([N+](=O)[O-])cc1,inactive,
O=[N+]([O-])/N=C1\NCCN1Cc1ccc(Cl)nc1,inactive,
COc1nn(CSP(=S)(OC)OC)c(=O)s1,inactive,
N#CN,inactive,

Structure (SMILES),outcome,AC50
CN1CSC(=S)N(C)C1,inactive,
N#Cc1c(Cl)c(Cl)c(Cl)c(C#N)c1Cl,inactive,
CCCN(CCOc1c(Cl)cc(Cl)cc1Cl)C(=O)n1ccnc1,inactive,
CC1(C)C(C=C(Cl)Cl)C1C(=O)OC(C#N)c1ccc(F)c(Oc2ccccc2)c1 (stereo not given),inactive,
Clc1ccccc1-c1nnc(-c2ccccc2Cl)nn1,inactive,
CC(C)(C)C(O)/C(=C\c1ccc(Cl)cc1Cl)n1cncn1 (stereo not given),inactive,
Oc1cc(Cl)ccc1Oc1ccc(Cl)cc1Cl,inactive,
O=C(O)CCCOc1ccc(Cl)cc1Cl,inactive,
CNC(=O)Oc1cccc(N=CN(C)C)c1,inactive,
C#CCN1C(=O)COc2cc(F)c(N3C(=O)C4=C(CCCC4)C3=O)cc21,inactive,
O=C1c2ccccc2C(=O)N1SC(Cl)(Cl)Cl,inactive,
C[C@H]1[C@H](c2ccc(Cl)cc2)SC(=O)N1C(=O)NC1CCCCC1,inactive,
CC(C)(C)C(O)C(Oc1ccc(Cl)cc1)n1cncn1 (stereo not given),inactive,
O=[N+]([O-])c1c(Cl)c(Cl)c(Cl)c(Cl)c1Cl,inactive,
CNC(=O)/C=C(\C)OP(=O)(OC)OC,inactive,
Oc1ccc(Cl)cc1Cc1ccccc1,inactive,
O=C(O)COc1ccc(Cl)cc1Cl,inactive,
CCCN(CCC)c1c([N+](=O)[O-])cc(C(F)(F)F)cc1[N+](=O)[O-],inactive,
CCOCN(C(=O)CCl)c1c(C)cccc1CC,inactive,
OCCOc1ccccc1,inactive,
